Results reported in PubChem BioAssay (EPA / NIEHS).
Active and inactive are the calls of the source. The calls were made as follows: active = hit-call score of the fitted dose curve at least 0.9, where 1 is the maximum; inactive = score below 0.9.

Legend:
Details in all cases: mRNA level, 48 h; actives raise or lower the signal
[1] = read-out: Peroxisomal acyl-coenzyme A oxidase 1 (ACOX1) gene, ACOX1 (gene 51); test: LTEA_HepaRG_ACOX1: Life Technologies and Expression Analysis (LTEA) Assay for Peroxisomal acyl-coenzyme A oxidase 1 (ACOX1) gene using HepaRG (AID 2283467)
Outline: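 HepaRG, 48 h chemical exposure, 8-pt half-log series from 100 uM top, 0.5% DMSO vehicle, duplicates. Readout: ACOX1 mRNA by Fluidigm qRT-PCR, housekeeping-normalized; bidirectional fit vs DMSO baseline.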

[2] = read-out: Alkaline Phosphatase, Placental (ALPP) gene, ALPP (gene 250); test: LTEA_HepaRG_ALPP: Life Technologies and Expression Analysis (LTEA) Assay for Alkaline Phosphatase, Placental (ALPP) gene using HepaRG (AID 2283468)
Outline: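 HepaRG cells plated 48 h, then exposed in duplicate for 48 h in serum-free induction medium to 8-point half-log series from 100 uM in 0.5% DMSO. ALPP mRNA by TaqMan qRT-PCR, normalized to ACTB/GAPDH/POLR2A; bidirectional fit versus DMSO.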

[3] = read-out: Bcl-2 (BAD) gene, BAD (gene 572); test: LTEA_HepaRG_BAD: Life Technologies and Expression Analysis (LTEA) Assay for Bcl-2 (BAD) gene using HepaRG (AID 2283469)
Outline: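 HepaRG, 48 h exposure, 8-pt half-log curve from 100 uM in 0.5% DMSO, duplicates. Readout: TaqMan qRT-PCR for BAD mRNA, housekeeping-normalised (ACTB/GAPDH/POLR2A); gain or loss fitted against DMSO baseline.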

[4] = read-out: Bcl-2 (BAX) gene, BAX (gene 581); test: LTEA_HepaRG_BAX: Life Technologies and Expression Analysis (LTEA) Assay for Bcl-2 (BAX) gene using HepaRG (AID 2283470)
Outline: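 Gene expression measured by Fluidigm qRT-PCR with three housekeeping genes for normalisation. HepaRG cells, plated 48 h beforehand, treated 48 h at up to 100 uM (8-point, half-log) in 0.5% DMSO. Bidirectional fitting versus DMSO.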

[5] = read-out: adenosine kinase (ADK) gene, ADK (gene 132); test: LTEA_HepaRG_ADK: Life Technologies and Expression Analysis (LTEA) Assay for adenosine kinase (ADK) gene using HepaRG (AID 2283471)
Outline: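 ADK expression quantified by qRT-PCR, normalised to three housekeeping genes, after 48 h exposure of HepaRG cells to eight concentrations (top 100 uM, half-log steps, duplicate, 0.5% DMSO). Up- or down-regulation fitted relative to vehicle.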

[6] = read-out: Alpha-fetoprotein (AFP) gene, AFP (gene 174); test: LTEA_HepaRG_AFP: Life Technologies and Expression Analysis (LTEA) Assay for Alpha-fetoprotein (AFP) gene using HepaRG (AID 2283472)
Outline: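 AFP transcript measured by TaqMan qRT-PCR with three housekeeping genes for normalization, after 48 h chemical treatment of HepaRG cells (top 100 uM, half-log steps, 0.5% DMSO). Gain or loss fitted against vehicle.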

[7] = read-out: Apolipoprotein A-V (APOA5) gene, APOA5 (gene 116519); test: LTEA_HepaRG_APOA5: Life Technologies and Expression Analysis (LTEA) Assay for Apolipoprotein A-V (APOA5) gene using HepaRG (AID 2283474)
Outline: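 Differentiated HepaRG cells in serum-free induction medium, exposed 48 h in duplicate to eight half-log concentrations topping at 100 uM (0.5% DMSO). APOA5 mRNA by Fluidigm TaqMan qRT-PCR, normalized to ACTB, GAPDH and POLR2A; bidirectional fit versus DMSO.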

[8] = read-out: Apoptosis regulator Bcl-2 (Homo sapiens) (UniProt P10415); test: LTEA_HepaRG_BCL2: Life Technologies and Expression Analysis (LTEA) Assay for Bcl-2 gene using HepaRG (AID 2283475)
Outline: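 qRT-PCR of BCL2 transcript, normalized to three housekeeping genes (ACTB, GAPDH, POLR2A), after 48 h chemical exposure of HepaRG cells; concentrations top 100 uM with half-log dilutions, 0.5% DMSO vehicle, duplicates; changes up or down fitted relative to vehicle.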

[9] = read-out: Bcl-2 (BID) gene, BID (gene 637); test: LTEA_HepaRG_BID: Life Technologies and Expression Analysis (LTEA) Assay for Bcl-2 (BID) gene using HepaRG (AID 2283476)
Outline: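 Duplicate 48 h treatments of HepaRG cells in serum-free induction medium spanned 100 uM downward in half-log steps, 0.5% DMSO. Transcript change quantified by qRT-PCR against three housekeeping genes, fitted up or down versus DMSO.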

Caspase-3 (Homo sapiens) = Caspase-3 (Homo sapiens) (UniProt P42574); test: LTEA_HepaRG_CASP3: Life Technologies and Expression Analysis (LTEA) Assay for cysteine-aspartic acid protease (CASP3) using HepaRG (AID 2283477)
Sequence of Caspase-3 (Homo sapiens) (P42574 whole entry, looked up): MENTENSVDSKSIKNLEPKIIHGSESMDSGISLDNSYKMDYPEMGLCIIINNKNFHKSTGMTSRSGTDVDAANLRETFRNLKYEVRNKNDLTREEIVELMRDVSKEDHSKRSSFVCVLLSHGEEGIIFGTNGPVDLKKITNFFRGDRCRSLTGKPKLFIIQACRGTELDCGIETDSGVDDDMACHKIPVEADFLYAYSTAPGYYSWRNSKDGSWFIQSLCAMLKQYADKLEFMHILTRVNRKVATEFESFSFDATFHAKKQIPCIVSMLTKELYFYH
Outline: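 Differentiated HepaRG cells, plated 48 h, were treated in duplicate in serum-free induction medium for 48 h with eight half-log concentrations up to 100 uM in 0.5% DMSO. CASP3 mRNA measured by qRT-PCR, normalized to ACTB, GAPDH, POLR2A.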

[10] = read-out: Cytochrome P450 (CYP24A1), CYP24A1 (gene 1591); test: LTEA_HepaRG_CYP24A1: Life Technologies and Expression Analysis (LTEA) Assay for Cytochrome P450 (CYP24A1) using HepaRG (AID 2283478)
Outline: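 HepaRG cells plated 48 h, then exposed in duplicate in serum-free induction medium for 48 h to 8-point half-log series from 100 uM in 0.5% DMSO. CYP24A1 mRNA by Fluidigm qRT-PCR, normalized to ACTB, GAPDH, POLR2A; bidirectional fit versus DMSO.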

[11] = read-out: Cytochrome P450 (CYP1A2), CYP1A2 (gene 1544); test: LTEA_HepaRG_CYP1A2: Life Technologies and Expression Analysis (LTEA) Assay for Cytochrome P450 (CYP1A2) using HepaRG (AID 2283479)
Outline: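 Differentiated human HepaRG cells in serum-free induction medium exposed 48 hours in duplicate to 8 half-log concentrations from 100 uM, 0.5% DMSO. CYP1A2 mRNA quantified by qRT-PCR, normalized to ACTB, GAPDH and POLR2A; bidirectional fitting versus DMSO.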

[12] = read-out: cysteine-aspartic acid protease (CASP8), CASP8 (gene 841); test: LTEA_HepaRG_CASP8: Life Technologies and Expression Analysis (LTEA) Assay for cysteine-aspartic acid protease (CASP8) using HepaRG (AID 2283480)
Outline: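 qRT-PCR readout of CASP8 mRNA, normalized to three housekeeping genes, after 48 h chemical exposure of HepaRG cells; 8-point half-log series, top 100 uM, 0.5% DMSO vehicle. Bidirectional curve fitting against DMSO baseline.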

[13] = read-out: Cytochrome P450 (CYP2B6), CYP2B6 (gene 1555); test: LTEA_HepaRG_CYP2B6: Life Technologies and Expression Analysis (LTEA) Assay for Cytochrome P450 (CYP2B6) using HepaRG (AID 2283481)
Outline: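 Differentiated human HepaRG cells in serum-free induction medium, dosed in duplicate for 48 h over 8 half-log concentrations topping at 100 uM (0.5% DMSO). CYP2B6 mRNA measured by TaqMan qRT-PCR, normalized to ACTB, GAPDH, POLR2A; bidirectional fit versus DMSO.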

[14] = read-out: Cytochrome P450 2C19 (Homo sapiens) (UniProt P33261); test: LTEA_HepaRG_CYP2C19: Life Technologies and Expression Analysis (LTEA) Assay for CYP2C19 using HepaRG (AID 2283482)
Outline: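 Differentiated HepaRG cells in serum-free induction medium exposed 48 h in duplicate, 8 concentrations from 100 uM by half-log steps in 0.5% DMSO. CYP2C19 mRNA measured by TaqMan qRT-PCR, normalized to ACTB, GAPDH, POLR2A. Bidirectional fit versus DMSO.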

CYP2C8 (gene 1558) = test: LTEA_HepaRG_CYP2C8: Life Technologies and Expression Analysis (LTEA) Assay for CYP2C8 using HepaRG (AID 2283483)
Outline: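 HepaRG (human liver line), 48 h chemical exposure, 8-pt half-log series from 100 uM, 0.5% DMSO vehicle. Readout: CYP2C8 transcript by qRT-PCR, housekeeping-normalized. Bidirectional fit vs DMSO baseline.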

CYP2C9 (gene 1559) = test: LTEA_HepaRG_CYP2C9: Life Technologies and Expression Analysis (LTEA) Assay for CYP2C9 using HepaRG (AID 2283484)
Outline: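 HepaRG, 48 h dosing, 8-pt half-log series, top 100 uM, 0.5% DMSO vehicle. Read-out: CYP2C9 transcript by TaqMan qRT-PCR, housekeeping-normalized (ACTB/GAPDH/POLR2A). Gain or loss fitted vs DMSO baseline.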

CYP2E1 (gene 1571) = test: LTEA_HepaRG_CYP2E1: Life Technologies and Expression Analysis (LTEA) Assay for CYP2E1 using HepaRG (AID 2283485)
Outline: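 CYP2E1 transcript measured by Fluidigm qRT-PCR against three housekeeping genes in human HepaRG cells treated 48 h (top 100 uM, half-log steps, 0.5% DMSO vehicle). Gain or loss fitted relative to DMSO baseline.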

CYP4A11 (gene 1579) = test: LTEA_HepaRG_CYP4A11: Life Technologies and Expression Analysis (LTEA) Assay for CYP4A11 using HepaRG (AID 2283486)
Outline: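 Differentiated HepaRG cells, 48 h after plating, exposed in duplicate for 48 h to 8 half-log concentrations up to 100 uM in 0.5% DMSO in serum-free induction medium. CYP4A11 mRNA measured by TaqMan qRT-PCR, normalized to ACTB, GAPDH and POLR2A.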

[15] = read-out: Cytochrome P450 3A4 (Homo sapiens) (UniProt P08684); test: LTEA_HepaRG_CYP3A4: Life Technologies and Expression Analysis (LTEA) Assay for CYP3A4 using HepaRG (AID 2283487)
Outline: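 Differentiated HepaRG cells, plated 48 h, then dosed 48 h in serum-free induction medium with 0.5% DMSO, 8 half-log concentrations up to 100 uM, duplicate. CYP3A4 mRNA by qRT-PCR, normalized to ACTB/GAPDH/POLR2A; bidirectional fit versus DMSO.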

Measured: AC50

Sequence of Apoptosis regulator Bcl-2 (Homo sapiens) (P10415 whole entry, looked up): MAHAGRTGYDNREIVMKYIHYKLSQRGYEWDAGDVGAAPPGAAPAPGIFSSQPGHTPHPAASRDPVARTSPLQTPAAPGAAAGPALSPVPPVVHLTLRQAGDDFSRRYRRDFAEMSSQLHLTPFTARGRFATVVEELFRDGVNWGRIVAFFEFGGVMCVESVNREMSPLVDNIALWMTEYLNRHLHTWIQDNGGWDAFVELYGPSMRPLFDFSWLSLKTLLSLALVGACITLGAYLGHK
Sequence of Cytochrome P450 3A4 (Homo sapiens) (P08684 whole entry, looked up): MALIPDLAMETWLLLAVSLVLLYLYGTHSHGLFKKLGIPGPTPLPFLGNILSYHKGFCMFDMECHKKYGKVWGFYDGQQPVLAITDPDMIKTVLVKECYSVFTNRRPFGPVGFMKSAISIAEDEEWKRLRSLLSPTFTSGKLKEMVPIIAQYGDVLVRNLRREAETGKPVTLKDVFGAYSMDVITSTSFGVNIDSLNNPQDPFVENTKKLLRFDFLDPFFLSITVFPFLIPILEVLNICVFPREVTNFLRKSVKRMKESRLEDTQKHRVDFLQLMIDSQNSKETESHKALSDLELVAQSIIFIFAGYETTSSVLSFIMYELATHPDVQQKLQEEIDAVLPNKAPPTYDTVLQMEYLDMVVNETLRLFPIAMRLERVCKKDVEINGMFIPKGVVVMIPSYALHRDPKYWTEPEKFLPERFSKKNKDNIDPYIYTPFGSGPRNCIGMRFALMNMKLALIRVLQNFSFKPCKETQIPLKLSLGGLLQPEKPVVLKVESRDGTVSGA
Sequence of Cytochrome P450 2C19 (Homo sapiens) (P33261 whole entry, looked up): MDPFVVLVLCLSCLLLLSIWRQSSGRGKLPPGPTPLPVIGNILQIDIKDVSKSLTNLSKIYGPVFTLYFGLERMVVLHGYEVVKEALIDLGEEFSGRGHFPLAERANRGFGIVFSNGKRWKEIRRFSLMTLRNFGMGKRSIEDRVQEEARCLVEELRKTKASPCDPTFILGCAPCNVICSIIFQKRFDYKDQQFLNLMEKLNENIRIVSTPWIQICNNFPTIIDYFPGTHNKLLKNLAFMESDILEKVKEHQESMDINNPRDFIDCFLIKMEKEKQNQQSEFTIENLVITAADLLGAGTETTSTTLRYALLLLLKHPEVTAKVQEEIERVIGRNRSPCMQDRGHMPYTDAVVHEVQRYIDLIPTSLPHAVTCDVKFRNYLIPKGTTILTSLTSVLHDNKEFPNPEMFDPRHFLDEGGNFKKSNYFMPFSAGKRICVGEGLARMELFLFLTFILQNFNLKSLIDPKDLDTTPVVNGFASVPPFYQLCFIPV

O=C(Nc1ccc2[nH]ccc2c1)c1cc2cc(F)ccc2n1Cc1cccc(F)c1
active: [1] 63.1 µM | [2] 14.4 µM | [4] 19.2 µM | [6] 25.2 µM | [7] 56.2 µM | [8] 22.7 µM | [11] 12.5 µM | [13] 35.1 µM | [14] 73.6 µM | CYP2C8 (gene 1558) 27 µM | CYP2C9 (gene 1559) 35.7 µM | CYP2E1 (gene 1571) 21.9 µM | CYP4A11 (gene 1579) 16.6 µM | [15] 83.5 µM
inactive: [3] | [5] | [9] | Caspase-3 (Homo sapiens) | [10] | [12]

O=c1[nH]c(=O)[nH]c(=O)[nH]1
inactive: all assays above

C=CC(=O)OCCCCCC(C)C
active: [7] 0.483 µM | [11] 50 µM
inactive: all other assays above

CN(C)N=O
inactive: all assays above

Oc1cccc2cccnc12
active: [11] 7.72 µM
not listed: CYP2C9 (gene 1559)
inactive: all other assays above

O=C1C2(Cl)C3(Cl)C4(Cl)C(Cl)(Cl)C5(Cl)C3(Cl)C1(Cl)C5(Cl)C24Cl (stereo not drawn)
inactive: [3] | [5] | [7] | [9] | [10] | [12] | [15]
active: [1] 0.0893 µM | [2] 26.7 µM | [4] 87.5 µM | [6] 24.1 µM | [8] 11.1 µM | Caspase-3 (Homo sapiens) 92.3 µM | [11] 8.79 µM | [13] 93.5 µM | [14] 26.4 µM | CYP2C8 (gene 1558) 25.2 µM | CYP2C9 (gene 1559) 94.1 µM | CYP2E1 (gene 1571) 13.2 µM | CYP4A11 (gene 1579) 22.8 µM

CCOP(=S)(OCC)SCSP(=S)(OCC)OCC
active: [5] 0.106 µM | [6] 50 µM | Caspase-3 (Homo sapiens) 0.095 µM | [11] 50 µM | [13] 13 µM | [14] 26.1 µM | CYP2C8 (gene 1558) 0.121 µM | CYP2E1 (gene 1571) 19.2 µM | [15] 12.5 µM
not listed: [10]
inactive: all other assays above

O=C(O)C(Cl)(Cl)Cl
inactive: all assays above
